Assay outcomes as filed in PubChem BioAssay.
FBPA coupling cs – inhibits coupling enzyme system, counter-screen for aldolase hits | coupling enzyme system counterscreen, AmpLite Red fluorescence | activity change, negative = inhibition, % at 58.2 µM, hits read low | hit rate 0.67% among 290,000 | AID 2472; in the data active means activity change below about -30%; further: on the % scale 0 is the no-effect control and ±100 the full control effect
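Counterscreen lacking aldolase: glyceraldehyde-3-phosphate coupling-enzyme reagent preincubated 10 min at RT with compound (at 57.5 uM final), then substrate/coupling system with AmpLite Red added; fluorescence read at 525/598 nm after 20 min RT.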
RXFP1 antagonist – blocks the human relaxin receptor RXFP1; AID 1259400; HEK293-RXFP1, relaxin-stimulated cAMP HTRF, 30 min; stronger effect = lower value; hit rate 0.59% among 350,000; activity change, negative = inhibition, % at 57.5 µM;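 active means activity change of -60% or lower, but not beyond a set lower limit; inconclusive means change between -60% and -40%, or beyond the set limit; inactive means change above -40%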; further: on the % scale 0 is the no-effect control and ±100 the full control effect
Target sequence (Q9HBX9 whole entry, looked up): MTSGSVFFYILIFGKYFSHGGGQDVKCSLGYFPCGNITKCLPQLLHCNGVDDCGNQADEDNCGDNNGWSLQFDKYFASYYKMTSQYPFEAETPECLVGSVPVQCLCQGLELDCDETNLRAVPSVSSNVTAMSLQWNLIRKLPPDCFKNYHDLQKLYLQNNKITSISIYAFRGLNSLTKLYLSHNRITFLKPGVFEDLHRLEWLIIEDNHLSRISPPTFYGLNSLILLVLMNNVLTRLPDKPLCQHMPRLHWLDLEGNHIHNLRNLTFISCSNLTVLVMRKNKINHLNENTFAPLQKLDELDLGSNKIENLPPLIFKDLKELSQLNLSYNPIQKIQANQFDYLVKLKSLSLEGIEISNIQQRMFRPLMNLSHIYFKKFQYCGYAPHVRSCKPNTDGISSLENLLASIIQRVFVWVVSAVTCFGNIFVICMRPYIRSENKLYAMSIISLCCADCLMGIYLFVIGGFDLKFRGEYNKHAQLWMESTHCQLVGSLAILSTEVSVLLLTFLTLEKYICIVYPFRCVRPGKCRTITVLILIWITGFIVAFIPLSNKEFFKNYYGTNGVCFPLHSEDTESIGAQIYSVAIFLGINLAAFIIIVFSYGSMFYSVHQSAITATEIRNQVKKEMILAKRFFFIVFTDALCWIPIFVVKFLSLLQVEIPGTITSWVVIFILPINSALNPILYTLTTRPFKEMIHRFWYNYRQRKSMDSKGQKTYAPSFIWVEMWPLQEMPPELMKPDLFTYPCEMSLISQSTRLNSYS
RXFP1 ag – activates the human relaxin receptor RXFP1; Potency, µM (titrated, usually from 57.5 µM), for the others: at the highest dose activation, most hits filed as activators; hit rate 0.3% among 370,000; HEK293T-RXFP1 cAMP TR-FRET, 30 min; response scale: percent of porcine relaxin response, buffer zero; active means well fitted activation curve with a large enough effect; inconclusive means small, poorly fitted or top-dose-only effect; further: potency means the concentration at half of the fitted maximal effect; on the % scale 0 is the no-effect control and ±100 the full control effect; nearly all actives have a fitted effect of over 60% in size
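HEK293T cells stably expressing RXFP1 were pretreated with the PDE4 inhibitor Ro 20174, exposed to compounds for 30 min at 37C, lysed, and cAMP was read by TR-FRET. Data normalized to buffer (basal) and 29 nM porcine relaxin (100%).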
Giardia killer – kills Giardia lamblia; Giardia lamblia trophozoite viability; activity change, % at 7.66 µM, hits read low; hit rate 0.15% among 340,000; AID 540267; in the data active means activity change below about -80%; inconclusive means between about -30% and that limit;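 further: parasites exposed to compound for two days anaerobically before the ATP read; on the % scale 0 is the no-effect control and ±100 the full control effect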
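Trophozoite viability was measured as ATP-dependent luminescence, read 15-30 min after reagent addition. Before that, parasites at 100 cells/well were exposed to compounds for 48 h, anaerobically, at 37 deg C.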
gsp ag – activates gsp, the McCune-Albright syndrome mutation | gsp mutant cells, cAMP HTRF, 30 min | Potency, µM (top dose mostly 76.9 µM), without a hit: top-dose activation (cAMP increase), most hits filed as activators | hit rate 0.13% among 340,000; active means well fitted activation curve with a large enough effect; inconclusive means small, poorly fitted or top-dose-only effect, or another doubt; inactive means no such curve, though single readings can be large or run the other way; cell line not stated here;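 further: phosphodiesterase inhibitor Ro 20-1724 added with compounds to block cAMP breakdown; potency means the concentration at half of the fitted maximal effect; nearly all actives have a fitted effect of over 60% in size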
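Cells stably selected in G418 were plated at 2000/well, grown 16-24 hr, then given compounds in DMSO with the PDE inhibitor […] (300 uM solution added) for 30 min at 37C; cAMP was read by HTRF.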
gsp antag – antagonists of gsp mutant (McCune-Albright syndrome). gsp-mutant cells, cAMP HTRF, 30 min. Potency, µM (highest dose often 76.9 µM), for the others: top-dose activity change, negative = inhibition, usual class: inhibitors. hit rate 0.4% among 340,000. AID 624288; calls by dose curve; cell line not stated here;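 further: intracellular cAMP measured with PDE inhibitor Ro 20-1724 present during compound exposure; potency means the concentration at half of the fitted maximal effect; on the % scale 0 is the no-effect control and ±100 the full control effect; nearly all actives have a fitted effect of over 65% in size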
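Measurement of cellular cAMP by homogeneous time-resolved fluorescence following a 30 min compound exposure at 37C. The PDE inhibitor […] was present throughout; the assay buffer was DPBS with 0.05% BSA and 0.005% Tween 20.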
Numbers without * were called inactive; ? = inconclusive; / = no result given; ! = a repeat was not active; [ ] = dose if it differs, or a comment. The list is not random: actives were taken first. Their share in the collection is about 1.6%.

SMILES	FBPA coupling cs	RXFP1 antagonist	RXFP1 ag	Giardia killer	gsp ag	gsp antag
O=C(O)COc1ccccc1/C=C1\C(=O)Nc2ccc(Br)cc21	12	-19	-1%	-13	-9%[15.4 µM]	3%
COc1cc(NC(=O)NC(C)c2c(-n3cccc3)sc3c2CCN(C)C3)cc(OC)c1 (stereo not given)	/	-10	-1%	/	/	/
Cc1ccccc1OCC(=O)Nc1sc(C(=O)Nc2cccc(C)c2C)c(C)c1C#N	0	-1	8.9µM*	6	?	35%
O=C(Nc1ccc(F)cc1)c1ccc2c(=O)n(CC3CCCO3)c(=S)[nH]c2c1 (stereo not given)	1	-68*	4%	-10	?	?
O=S(=O)(/C(=C\c1ccc(C(F)(F)F)cc1)c1nc2ccccc2[nH]1)c1ccccc1	/	-77*	/	-7	27%	17%
Nc1nnnn1-c1ccccc1	/	-74*	/	/	/	/
O=C(Nc1ccccc1)c1ccc2nc(-c3ccco3)c(-c3ccco3)nc2c1	-38*	4	-1%	3	8%	-11%
CCC1=C2CC[C@H]3C(=O)N(C)C(=O)[C@H]3[C@H]2[C@@]2(Cc3ccccc3)C(=NCC3CC3)OC(=O)N2C1=O	2	/	/	/	/	/
Cc1nc2c(C)cccc2cc1C(=O)N/N=C/c1ccc(O)cc1	5	16	2%	23	-62%	4%
Cc1c(C(=O)NNc2cc(=O)n(C)c(=O)n2C)cccc1[N+](=O)[O-]	-7	25	14µM*	-11	?	12%
CC(C)CNC(=S)NC(=O)c1csc([N+](=O)[O-])c1	0	7	2%	-87*	-16%	-13%
Cc1cccc(N2CCN(S(=O)(=O)c3ccc4c(c3)C(C(C)C)C(=O)N4)CC2)c1C (stereo not given)	/	/	4%	/	/	/
COc1ccccc1NC(=O)CN(Cc1ccco1)C(=O)c1cncc(Br)c1	-31*	-4	2%	-9	-26%	3%
Cc1ccc(C(C)C)c(OCC(=O)Nc2nc3c(s2)CCCC3)c1	/	-85*	-1%	/	/	/
CCCn1c(SCC(=O)Nc2ccc(NC(C)=O)cc2)nc2c1c(=O)n(C)c(=O)n2C	6	19	?	18	18µM*	4%
O=C(Nc1cccc2ccccc12)c1ccc([N+](=O)[O-])o1	-3	15	-1%	-98*	9%	1%
COC(=O)C1=C(C)OC(N)=C(C#N)C1c1ccc(OC)c(CSc2ccccn2)c1 (stereo not given)	1	2	2%	2	8%	50µM*
[N-]=C=C1C(=S)NC(=O)[C@H]([n+]2ccccc2)[C@H]1c1ccc(Cl)cc1	1	-2	9%	17	20µM*	5%
N#CC1=C(c2ccccc2)/C(=C/c2ccccc2)OC1=O	0	/	1%	-4	-87%	-21%
O=C(N/N=C/c1ccc(Br)cc1)c1ccc(F)cc1	2	-2	-2%	-8	-1%	2%
O=C1C=C(NCc2ccccc2)c2ccccc2C1=O	-87*	-23	-4%	-22	?	-29%
COc1ccc2[nH]cc(CCNc3ncncc3-c3ccccc3Cl)c2c1	-1	/	/	/	/	/
CC[n+]1c(/C=C(\C)Nc2ccccc2)sc2ccccc21	-2	-20	0%	3	-8%[15.4 µM]	-2%
N#Cc1c(-c2ccccc2)cc2nc3ccccc3n2c1N	2	-8	4%	-10	13%	1%
CCC(Oc1ccc(F)cc1)C(=O)Nc1cc(-c2ccc(C)cc2)no1 (stereo not given)	/	?	-1%	/	/	/
SMILES	FBPA coupling cs	RXFP1 antagonist	RXFP1 ag	Giardia killer	gsp ag	gsp antag
CC1CCCCN1C(=O)c1cccc(NC2=C(Cl)C(=O)N(Cc3ccccc3)C2=O)c1 (stereo not given)	/	1	0%	17	-5%	28µM*
O=C1/C(=C\c2ccccn2)SC(=S)N1c1ccc(S(=O)(=O)Nc2nccs2)cc1	2	-81*	0%	3	0%[15.4 µM]	40µM*
CCOc1cc(CNc2ccc3[nH]c(=O)[nH]c3c2)ccc1OCC(=O)NC(C)(C)C	-33*	-5	0%	6	-12%	-13%
COc1ccc(-c2nc3c(c4c2C[C@H](c2ccccc2)OC4)CN(C(=O)Cc2cccs2)CC3)c(C)c1	1	/	/	/	/	/
COc1cccc(/C=N/Nc2nccnc2Cl)c1O	-1	-70*	0%	3	-28%	-1%
O=C(N/N=C/c1ccc([N+](=O)[O-])o1)c1cn(-c2ccccc2)nc1-c1ccccc1	0	4	0%	-95*	-2%[15.4 µM]	-13%
COc1cc2[nH]c3c(N4CCN(c5ccc(Cl)cc5)CC4)ncnc3c2cc1OC	-1	-21	4%	8	4%	-6%
COc1ccc(OC)c2c1C(=O)c1ccccc1C2=O	-20	1	5%	-17	8%	13%
COc1cccc(-c2nc(C(=O)NCC3CCCO3)cc3c2[nH]c2ccccc23)c1 (stereo not given)	-5	/	0%	-14	/	13µM*
CCC1(c2ccc(F)cc2)NC(=O)N(CC(=O)NCC(=O)Nc2cccc(C)c2C)C1=O (stereo not given)	/	-79*	-1%	-23	2%[15.4 µM]	4%
O=C(Cn1ccnc1[N+](=O)[O-])NCCO	1	-3	/	/	/	/
COc1ccc(COC(=O)N/N=C2/C[C@@H](O)[C@@H](O)[C@@H]3[C@@H]4C(=O)N(C(C)(C)C)C(=O)[C@H]4CC[C@@H]23)cc1	1	/	/	/	/	/
CC(SC1=NS(=O)(=O)c2ccccc21)C(=O)O (stereo not given)	/	/	/	-7	/	/
CN(C)c1cccc2c1c(NC(=O)Nc1ccc(Cl)cc1Cl)nn2C	-23	-2	1%	8	7%	-9%
O=C(CN1C(=O)S/C(=C\c2ccccn2)C1=O)Nc1ccccc1	/	8	0%	-10	17%	3%
COc1cccc2c(=O)cc(C)n(CC(=O)Nc3ccc(C)c(C)c3)c12	3	-16	-1%	1	37%	-23%
Cc1nnnn1/C(=C\c1ccccc1)C(=O)OCC(=O)Nc1ccc(Cl)cc1F	/	-64*	1%	5	20%	34%
CCCCNC(=O)CSc1nc2ccc(N3CCOCC3)cc2c(=O)n1Cc1ccc(OC)cc1	-31*	5	?	-5	16%[15.4 µM]	-22%
COc1cc2c(cc1OC)C1O[C@](CCCCN3C(=O)c4ccccc4C3=O)(C2)Oc2c1c(=O)oc1ccccc21	1	/	0%[11.5 µM]	/	/	/
O=C1c2ccccc2C(=O)c2c(O)c(O)cc(O)c21	-12	/	/	-14	/	-17%
COCCNC(=O)c1cn(C)c2ccc(S(=O)(=O)N(C)C3CCCCC3)cc2c1=O	6	/	1%	-3	-15%	11µM*
